Laboratory results: PubChem BioAssay AID1460 (National Center for Advancing Translational Sciences (NCATS), 2008)
Out of some 270,000 compounds screened, about 5,800 (2.1%) were called active. Not shown: some 16% with an inconclusive outcome. Calls follow the shape of the dose curve; as a rule, active = well fitted inhibition curve with a large enough effect; inconclusive = small, poorly fitted or top-dose-only effect; inactive = flat fitted curve, though single readings scatter. Shown is part of a subset that was picked to be rich in actives.

What follows are molecules tested against Microtubule-associated protein tau (Homo sapiens) (UniProt P10636) (assay: qHTS for Inhibitors of Tau Fibril Formation, Thioflavin T Binding). Details: recombinant tau K18 P301L (four-repeat tau fragment), heparin-induced fibrillization, ThT fluorescence; series mostly up to 57.4 µM; activity, negative = inhibition: at the top concentration.
Microtubule-associated protein tau (Homo sapiens), sequence (P10636 561-689 P618L limits assumed): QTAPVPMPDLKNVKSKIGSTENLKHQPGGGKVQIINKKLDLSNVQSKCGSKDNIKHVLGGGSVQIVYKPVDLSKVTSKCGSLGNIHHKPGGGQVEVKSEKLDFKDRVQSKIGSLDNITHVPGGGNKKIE
Method in brief: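 K18 P301L tau (15 uM + 0.24 uM Alexa 594-tagged), heparin 20 uM, NaOAc pH 7, 6 h 37 C; ThT 30 uM, 1 h RT, ex 450/em 510 nm.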
% is scaled to controls: 0 for no effect and ±100 for the full control effect; potency is read from the fitted curve at half-maximal effect.
Also: nearly all actives have a fitted effect of over 55% in size.

activity, negative = inhibition, inactive:
N#Cc1ccccc1Cn1cnc2nc3c(cc2c1=O)CCCC3 6.09%
CCOc1cccc(/C=N/NC(=S)NCCN2CCOCC2)c1O -6.58%
Cc1ccc(Nc2c3c(nc4ccccc24)CCC3)cc1 -3.18%
CC(C)Cn1c(=O)c2ccccc2n2c(-c3cccc(Cl)c3)nnc12 -17.1%
COc1ccc(Br)cc1/C=N/n1c(C)nnc1C -2.94%
O=C(Nc1ccc(S(=O)(=O)N2CCC(c3nc4ccccc4s3)CC2)cc1)c1ccccc1F 2.61%
O=C(CN1C(=O)COc2ccc(S(=O)(=O)N3CCCCCC3)cc21)N1CCN(c2cccc(C(F)(F)F)c2)CC1 -6.43%
CCOC(=O)C1CCCN(S(=O)(=O)c2cc(-c3cc(C)no3)ccc2OC)C1 (centres undefined) -5.37%
CCOc1ccc(-n2nc3ccc(NC(=O)c4ccc(OC)c(Cl)c4)cc3n2)cc1 -17.4%
COC(=O)c1ccccc1NC(=O)C(Cc1ccccc1)N1Cc2ccccc2C1=O (centres undefined) -8.51%
O=C(Nc1cnccn1)c1cccnc1 -5.4%
COc1ccc(Cn2c(=O)cc(C)[nH]c2=S)cc1 -15.3%
Cc1ccccc1C(=O)Nc1cc(C)c(O)c(-c2nc3ccccc3o2)c1 -2.98%
Cc1ccc(Cl)cc1N1CCN(C(=O)c2cccn3c(=O)c4cc(Cl)ccc4nc23)CC1 1.52%
COc1ccc(NC(=O)CSc2nc3ccccc3n2CC(=O)N2CCCCC2C)cc1 (centres undefined) 1.12%
CCOC(=O)N1CCc2c(sc3c2C(=O)NC(c2ccccc2F)N3)C1 (centres undefined) -16.9%
COc1ccc(/C=N/S(=O)(=O)c2ccccc2)cc1OC 8.82%
COc1ccc(S(=O)(=O)c2c(Nc3ccc(C)cc3)sc(C(=O)c3ccc(C)cc3)c2N)cc1 -1.21%
CN(C(=O)CSc1nc2ccc(NC(=O)COc3ccccc3)cc2s1)c1ccccc1 -3.95%
CCn1cc(C(=O)NCc2ccc(C)cc2)c(=O)c2cc(S(=O)(=O)N3CCc4ccccc4C3)ccc21 8.86%
CC(=O)N1c2ccc(S(=O)(=O)N3CCCCCC3)cc2CC1C(=O)NCc1ccccc1C (centres undefined) -5.53%
CSc1nc(Nc2ccc(F)cc2)cc(-c2ccccc2)n1 1.92%
CCOC(=O)c1[nH]c2ccc(OC)cc2c1NC(=O)CCN1CCN(Cc2ccccc2)CC1 -7.67%
N#C/C(=C\c1ccc(N2CCOCC2)o1)C(=O)N1CCOCC1 -14.6%
Cc1ccc(NC(=O)c2oc3ccccc3c2NC(=O)Cc2cccs2)cc1 1.47%
CCN(CC)c1ccc(/C=N/Nc2nc(C)cc(C)n2)c(O)c1 4.14%
CC1CCN(S(=O)(=O)c2ccc3c(ccn3CCC(=O)NCc3ccc(N(C)C)cc3)c2)CC1 -18.4%
Cc1ccc(N(CC(=O)NCc2ccc(Cl)cc2)S(=O)(=O)N(C)C)cc1 2.93%
COc1ccc(-c2nc(Cn3c(=O)cc(C)c4c(C)nn(-c5ccccc5)c43)c(C)o2)c(OC)c1 -0.776%
CCCNC(=O)C1CCN(c2nc3ccc(C)cc3[nH]2)CC1 -0.761%
Cc1ccc(N2C(=O)C3C(c4ccccc4)(C2=O)C3(c2ccccc2)c2ccccc2)cc1 (centres undefined) 4.8%
NS(=O)(=O)c1ccc(NC(=S)NC(=O)c2cccc(Br)c2)cc1 -1.11%
COc1ccc(-c2cc(C(=O)NCc3cc(OC)c(OC)c(OC)c3)[nH]n2)cc1 -1.22%
CCCCC(C(=O)OCC(=O)c1ccc(OC)cc1)N1C(=O)c2ccccc2C1=O (centres undefined) -3.63%
Nc1ccccc1Sc1ccc(C(F)(F)F)cc1[N+](=O)[O-] -12.6%
CCN1C(=O)/C(=C\N2CCN(c3ccccc3)CC2)SC1=S -10.5%
CC(CCO)Nc1nc2c([nH]1)c(=O)n(C)c(=O)n2C (centres undefined) -1.07%
COCC(C)NS(=O)(=O)c1ccc(N2CCCCS2(=O)=O)cc1 (centres undefined) 6.23%
CCc1ccc(NC(=O)c2cc(S(=O)(=O)N3CCCC(C)C3)cn2C)cc1 (centres undefined) 4.85%
Cc1ccc(Nc2ccc(C(N)=O)cc2[N+](=O)[O-])cc1 -3.36%
Cc1c(C=O)n(C)n(-c2ccccc2)c1=O 0.926%
O=C(NCC(c1ccc(Cl)cc1)N1CCOCC1)c1ccccc1F (centres undefined) -2.31%
O=C(Nc1ccccc1Cl)c1ccc2nsnc2c1 -5.65%
COc1ccc(-c2nnc(SCC(=O)Nc3ccccc3C)o2)cc1OC 9.86%
Cc1cc(NC(=O)CN2CCCC(C)C2)n(-c2nc3ccccc3s2)n1 (centres undefined) -4.78%
CCc1ccccc1NC(=O)Cn1c(=O)n(-c2cccc(C)c2)c(=O)c2c1c1cc(OC)ccc1n2C 9.95%
CC(C)OC(=O)CN1C(=O)C(=O)c2ccccc21 -13.1%
CC(C)(C)c1ccc(C(=O)Nc2ccc3c(c2)CCCN3C(=O)c2cccs2)cc1 -12.8%
CCCCN(CC)CCCNC(=O)Cn1ncc2c([nH]c3ccc(C)cc32)c1=O -6.43%
Cc1ccc2c(c1)N(CC(=O)NCCCN1CCCCC1)C(=O)c1cccnc1O2 5.5%
CCOC(=O)C1CCN(C(c2ccc(F)cc2)c2sc3nc(-c4ccco4)nn3c2O)CC1 (centres undefined) -6.53%
c1ccc(-c2oc3ncnc(N4CCOCC4)c3c2-c2ccccc2)cc1 -4.32%
O=[N+]([O-])c1cccc(Nc2c3ccccc3nc3ccccc23)c1 -7.21%
COc1ccc(-c2nc3ccccc3o2)cc1NC(=O)c1cc([N+](=O)[O-])ccc1N1CCOCC1 -9.81%
COc1ccc(-n2c(SCC(=O)Nc3ccc(Cl)c(C)c3)nc3n[nH]c(C)c3c2=N)cc1 -6.68%
Cc1ccc(CCNC(=O)c2nnc(Cc3cccc(F)c3)o2)cc1 -13.6%
COCCNC(=O)CSc1c(C)cnc2c1c(=O)n(C)c(=O)n2C -7.06%
Cc1c(Cl)cccc1-c1ccc(CNCCCSc2nnnn2C)o1 -6.19%
Cc1ccc(C(=O)NCCNC(=O)c2ccccc2)cc1 -12.8%
CCn1cc(C(=O)NCCc2ccccc2)c(=O)c2cc(S(=O)(=O)N3CCCCCC3)ccc21 -5.17%
COC(=O)N/N=C/c1ccc(-c2ccc(Cl)c(Cl)c2)o1 10.7%
Cc1nc2nc(SCC(=O)NC3CCC(C)CC3)nn2c(C)c1Cc1ccccc1Cl (centres undefined) -13.3%
CCOC(=O)c1c(NC(=O)c2cccs2)sc(C)c1C 4.08%
CCOc1ccc(NC(=O)C(=O)NCCc2csc3nc(-c4ccccc4F)nn23)cc1 -9.2%
Cc1ccc(-c2cc(-c3coc4ccccc4c3=O)c3c(n2)-c2cc(Cl)ccc2OC3)cc1 -12.1%
O=C(Nc1ccccc1)Nc1ccccc1C(=O)NCc1ccco1 -5.07%
Cc1ccc(CCNC(=O)Cn2c(-c3cccs3)cc3cc(F)ccc32)cc1 -0.536%
COc1ccc(Cn2ccn(Cc3cccc(OC)c3)c(=O)c2=O)cc1 -1.27%
Cc1ccc2sc(N(Cc3cccnc3)C(=O)C3COc4ccccc4O3)nc2c1C (centres undefined) -8.74%
O=C(NCc1ccc(Cl)cc1)c1ccc2c(c1)nnn2C1CCCC1 1.79%
CCC(CC)C(=O)N1CCc2cc(OC)c(OC)cc2C1COc1ccc(F)cc1 (centres undefined) -2.69%
Cc1nn(CC(=O)N/N=C/c2ccc(F)cc2)c(C)c1[N+](=O)[O-] -6.13%
COc1ccc(Cc2nc3ccc(C(=O)NCc4ccc(OC)cc4OC)cc3o2)cc1 -16.5%
COC(=O)c1cc(NC(=O)c2cnc(SC)nc2-c2ccccc2)cc(C(=O)OC)c1 -2.89%
CCCCc1nc(NCc2ccccc2)c(C#N)c2c1CCCC2 -11.9%
CNc1ccc(-c2nc(-c3ccccc3C)no2)cc1[N+](=O)[O-] 1.98%
CSc1ncc(C(=O)NCc2ccccc2Cl)c(C(F)(F)F)n1 -7.7%
CC(=O)c1ccc(NC(=O)CSc2nc(-c3ccccc3F)nc3c2c(=O)n(C)c(=O)n3C)cc1 -4.07%

Potency, active:
Cc1ccc(Cl)cc1NC(=O)C(C)n1nnc2sc(-c3ccccc3)cc2c1=O (centres undefined) 17.8 µM
C/C(=N/Nc1nc(-c2ccccc2)c(CC(=O)O)s1)c1ccccc1 12.6 µM
Cc1oc2cc([N+](=O)[O-])c(O)c([N+](=O)[O-])c2c1C(=O)c1ccc(Br)cc1 10 µM
CCN(CC)c1ccc(/C=N/NC(=O)c2cnccn2)c(O)c1 5.62 µM
CC(C)c1ccc(Nc2nnc(SCC(=O)c3nnc(-c4ccccc4)o3)s2)cc1 17.8 µM
CCOc1ccc2nc(NC(=O)c3cc([N+](=O)[O-])ccc3N3CCOCC3)sc2c1 3.16 µM
CN(C)c1nc(=Nc2cccc(Cl)c2)ss1 25.1 µM
CNc1ccc(SC#N)cc1 12.6 µM
COc1ccccc1C1=Nc2cccc3cccc(c23)N1 11.2 µM
Cc1ccc(N=C2NC(=O)/C(=C/C=C/c3ccco3)S2)cc1C 4.47 µM
CC(C)c1ccc(C2CC(=O)N3CN(C4CCCCC4)CSC3=C2C#N)cc1 (centres undefined) 22.4 µM
O=C(Oc1ccccc1C(=S)N1CCCCC1)c1cc([N+](=O)[O-])cc([N+](=O)[O-])c1 25.1 µM
O=C(N/N=C/c1ccc([N+](=O)[O-])cc1)c1c[nH]c2ccccc12 2.82 µM
O=C1Nc2ccc(Br)cc2/C1=N/N=C/C1=C(N2CCOCC2)C(=C\c2ccccc2)/CC1 4.47 µM
Cc1cc(-c2n[nH]c(=S)n2/N=C/C(Br)=C/c2ccccc2)n[nH]1 12.6 µM
COc1ccc2c(c1)C(C)=CC(C)(C)N2C(=O)Nc1ccccc1 28.2 µM
COc1c(O)ccc2c1CN1CCc3cc4c(cc3C1C2)OCO4 (centres undefined) 22.4 µM
Cc1ccc(-c2ccc(/C=N/NC(=O)CN3CCOCC3)o2)cc1[N+](=O)[O-] 15.8 µM
Fc1ccc(Nc2nnns2)cc1 28.2 µM
Cc1ccccc1C(CC(=O)c1cccs1)C(C#N)C#N (centres undefined) 25.1 µM
Cc1ccc(-c2ccc(/C=C(\C#N)C(N)=S)o2)c([N+](=O)[O-])c1 3.98 µM
Cc1cccc(N=C2NN=C(c3c[nH]c4ccccc34)CS2)c1 2.82 µM
Cc1ccc(-c2csc(NNC(=O)c3ccccc3)n2)cc1 12.6 µM
COC/C=C/C1=CC2=CC(=O)C(C)(OC(=O)CCC(=O)OC)C(=O)C2=CO1 (centres undefined) 15.8 µM
CCN1CCc2c(C#N)c(NCc3ccccc3)nc(NCCO)c2C1 22.4 µM
COc1ccc2c(c1OC)C(=O)OC2Nc1nc(-c2ccccc2)cs1 (centres undefined) 17.8 µM
